Assay results taken from the OligoGym collection.

target: NOTCH4; assay: pooled miR-30 sensor sort-seq; sequence = guide strand; details: shRNA
Note: reference of the scale not given here.

Sequence	sensor-assay potency score (higher = more potent)
TTTCTGGTCCTTACATATCTGC	-1.07
TTTAGGGTTCTTAAATAGCGAT	-1.06
TATCTTCCTCGCATTATCGCAG	-0.574
TTGAGCAGTTCTGTCCATCGTA	0.59

target: NOX3; assay: as above; details: shRNA

Sequence	sensor-assay potency score (higher = more potent)
TTGAACCCAAAATAACTCGTGT	-0.176
TTGCATTAACAGCTATCCCATA	-1.07
TAATTATTCTTTCACATGCATA	-1.3
TAAAGCTATGTGAAGAGCCTGA	0.784
TAGCGGTCTCTACAGAAGGTGA	-1.67
TTGAGGTAGCTCTCGTTAGGGG	-0.746
TACCAGAACAACTCATAGGAGG	-0.91
TAATAGAAATGAACACCTCTGG	-0.368
TAAAATTCAGGCACAGTGCGGA	-0.0572
TAGAAATGAACACCTCTGGGGT	-0.411
TAGATTTCAGAAGAGCAGCGAA	-0.277

target: NOXA1; assay: as above; details: shRNA

Sequence	sensor-assay potency score (higher = more potent)
TTGGGGAAGATGCCGATGCGGC	-1.12
TCTGCAGCGACTCCTCCTCGGG	-1.51
TGGTAGGCAGTCGACGTGCAGC	-1.86
TGGCATCATGGTTCGCTCCTGG	-0.558
TTGTGTAGCACCTCCCAGGCTT	-0.348
TTGGTCCAGGGCTGAGTCCAGG	-1.7
TCTGTCTCTGCATCGAGGGGGC	-0.532
TAACTGAGTTGCCCAAGCTGGG	-1.24
TTAGGGACCTGGCATCATGGTT	-1.05
TCACACAGGACGTCCACCGTGT	0.181
TCCTGGTAGGCAGTCGACGTGC	-1.54
ACATTGTGTAGCACCTCCCAGG	-1.3

target: NPBWR1; assay: as above; details: shRNA

Sequence	sensor-assay potency score (higher = more potent)
ATCACCGCGTAGACAACTGGTA	-0.96
TTGGTGACGGTCTTCATGCGGG	-0.52
TAGAGGAAGGGGTTGAGGCAGC	0.0364
TGTTGTACTGGTCGATAGCCAC	-0.835
TGTACTGGTCGATAGCCACGAT	-0.544
TCACCGCGTAGACAACTGGTAC	-1.33
TCGATAGCCACGATGAGCTTGC	0.0042
TTGATGGGCAGCACCAGCGTGA	-0.969
TTGGAGCAGCTCAGCGCCGGGT	-1.46
TAGAGGACACAGATGGTGGACA	-0.757
TGATGAAGTAGGAGATAGCGAT	-0.908
TTGTACTGGTCGATAGCCACGA	-0.0597
